CHT block = inhibitors of human choline transporter CHT | Q9GZV3 | CHT-expressing cells, membrane potential dye, choline response; stronger effect = lower value | B-score at 10 µM | 310,000 tested, 0.86% active | AID 488975;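 active = B-score over 3 SD under the library average, and starting fluorescence ratio not unusually high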;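 also: choline stimulus applied at its EC90 after an EC20 pre-addition; B-score computed on integrated fluorescence ratio after choline addition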
Target sequence (Q9GZV3 whole entry, looked up): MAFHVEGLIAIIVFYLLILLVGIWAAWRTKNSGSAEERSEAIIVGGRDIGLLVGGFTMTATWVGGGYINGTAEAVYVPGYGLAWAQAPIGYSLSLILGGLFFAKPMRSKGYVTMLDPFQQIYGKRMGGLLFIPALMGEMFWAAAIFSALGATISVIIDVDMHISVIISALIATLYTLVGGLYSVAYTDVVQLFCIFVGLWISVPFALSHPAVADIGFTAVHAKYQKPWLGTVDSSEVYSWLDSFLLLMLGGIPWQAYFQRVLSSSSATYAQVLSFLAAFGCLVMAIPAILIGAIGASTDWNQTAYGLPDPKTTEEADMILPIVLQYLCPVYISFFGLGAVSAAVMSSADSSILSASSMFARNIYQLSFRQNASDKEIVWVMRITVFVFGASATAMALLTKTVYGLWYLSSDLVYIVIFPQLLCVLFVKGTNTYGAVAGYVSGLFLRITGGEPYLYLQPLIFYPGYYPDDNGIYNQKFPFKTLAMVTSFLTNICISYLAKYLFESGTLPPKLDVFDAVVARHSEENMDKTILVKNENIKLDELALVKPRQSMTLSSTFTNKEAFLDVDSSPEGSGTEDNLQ
EP2 antag = inhibitors of human EP2 prostaglandin E2 receptor. P43116. C6 glioma cells expressing human EP2, cAMP TR-FRET; cells stimulated with saturating PGE2. inhibition, % at 25 µM. 260,000 tested, 0.52% active;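 active = percent inhibition above 40 after rounding to a whole number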;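 also: rat C6 glioma host cells with rolipram phosphodiesterase inhibitor present; the protocol text gives 20 µM as final concentration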
EP2 mod = modulates human prostaglandin E2 receptor EP2 signaling; induction, % at 25 µM; 260,000 tested, 0.83% active; AID 940; EP2-expressing cells, cAMP HTRF FRET, PGE2 co-stimulation;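 active = compounds whose cAMP rise, as percent of the full-agonist control response, exceeds 60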;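 also: rat C6 glioma line stably carrying human EP2 under a CMV promoter; the protocol text gives 20 µM as final concentration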
CHT allo act = human CHT allosteric activation. Q9GZV3. CHT-expressing cells, membrane potential dye, choline EC20; stronger effect = higher value; LV-AA mutant CHT in HEK293 cells. B-score at 10 µM. 310,000 tested, 0.49% active;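 active = initial fluorescence not abnormally high and integrated response B-score, plate-corrected, over 3 SD above library mean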
Large screens that a line does not name were inactive; ! = a repeat was not active. Rows were chosen to be rich in hits. Some 2.1% of all compounds tested hit in one or more screens of this group.

CCOC(=O)C(OC(=O)c1cc(=O)[nH]c2ccccc12)c1ccccc1 (configuration not stated)	none (no result: CHT block, CHT allo act)
CC1=NN(c2ccccc2)C(=O)/C1=C/N(C)C	none
Fc1c(F)c(C(F)(F)F)c(F)c(F)c1N/N=C\c1cccs1	EP2 antag 123.8
COc1ccc2c(c1)cc(C)c1nn(CC(N)=O)c(=O)n12	EP2 mod 84.0 (no result: CHT block, CHT allo act)
COc1cccc(C2(NC(=O)Cn3nc(C)cc3C)CCCC2)c1	none (no result: CHT block, CHT allo act)
O=C(CSc1nnc(-c2ccccc2)o1)N(C1CCCCC1)C1CCCCC1	EP2 mod 76 (no result: CHT block, CHT allo act)
Cc1c(Cl)cccc1NC(=S)NNc1ncc(C(F)(F)F)cc1Cl	CHT block -5.27
Cc1ccc2[nH]c(=O)c(CN(Cc3ccco3)C(=O)Nc3ccc(F)cc3)cc2c1	none (no result: CHT block, CHT allo act)
N#CC[N+]1(Cc2ccccn2)CCCC1	EP2 antag 42 (no result: CHT block, CHT allo act)
Cc1ccc(N(C(=O)Cc2cccs2)C(C(=O)NC2CCCC2)c2cccs2)cc1 (configuration not stated)	EP2 mod 80 (no result: CHT block, CHT allo act)
CCC(C)NC(=O)C1CC(c2ccccc2Cl)=NO1 (configuration not stated)	none (no result: CHT block, CHT allo act)
COCCn1c(SCC(=O)c2ccccc2)nc2ccccc2c1=O	none
CCOC(=O)c1oc2ccc(OC)cc2c1CSc1ccccn1	EP2 mod 62 (no result: CHT block, CHT allo act)
COc1ccc(-c2cn3cccnc3n2)cc1NS(=O)(=O)c1ccccc1	none
O=C(N/N=C/c1cccnc1)c1ccc([N+](=O)[O-])cc1	CHT allo act 6.82
C=CCSc1nc2ccccc2c(=O)n1CCc1ccccc1	EP2 mod 70 (no result: CHT block, CHT allo act)
CC1CCN(S(=O)(=O)c2cccc(C(=O)Oc3ccc([N+](=O)[O-])cc3)c2)CC1	EP2 antag 40
N#CC(=NCCO)C1=C(O)c2ccccc2C1=O	none (no result: CHT block, CHT allo act)
Cc1cc(SCC(=O)c2ccc(Br)cc2)cc(C)[o+]1	EP2 antag 48.2 (no result: CHT block, CHT allo act)
Cn1c(N2CCC(C(=O)NC3CCCC3)CC2)nc2ccccc21	none (no result: CHT block, EP2 antag, CHT allo act)
C[C@H]1CCC/C=C\[C@@H]2C[C@H](OC(=O)CN(C)C)C[C@H]2[C@@H](O)/C=C\C(=O)O1	EP2 antag 46.5 (no result: CHT block, CHT allo act)
O=C(Nc1ccc(Br)cc1)c1csc(-c2ccncc2)n1	EP2 antag 174
Cc1c2cccc(Sc3ccccc3)c2c2c3c(cccc13)[S+](c1ccccc1)C2 (configuration not stated)	EP2 antag 42 (no result: CHT block, CHT allo act)
COc1ccc(C2(NC(=O)Cn3ncc4ccccc4c3=O)CCCCC2)cc1	none (no result: CHT block, CHT allo act)
COc1ccc(C)cc1N(C(=O)Cc1cccs1)C(C(=O)NC1CCCC1)c1ccc(C)o1 (configuration not stated)	EP2 mod 75 (no result: CHT block, CHT allo act)
O=C1C(Cl)=C(Sc2nnc3c4ccccc4c4ccccc4c3n2)C(=O)c2ccccc21	EP2 antag 58 (no result: CHT block, CHT allo act)
COc1ccc(-c2ocnc2C(=O)NC(C)CCc2ccco2)cc1 (configuration not stated)	none (no result: CHT block, EP2 antag, CHT allo act)
O=[N+]([O-])c1ccc(N(c2ccccc2)c2ccccc2)cc1	EP2 mod 61
COc1ccc2c(c1)N(CC[C@H]1CCCCN1C)c1ccccc1S2	EP2 antag 41 (no result: CHT block, CHT allo act)
O=C(Nc1ccc(C(=O)O)cc1)/C(=C/c1cccc(Br)c1)NC(=O)c1ccco1	EP2 mod 62.7
O=C(C1CC1)N1CCCc2cc(C(O)CN3CCCCC3)ccc21 (configuration not stated)	none (no result: CHT block, CHT allo act)
C=CCC1C=C(Cc2ccccc2)CC(CC=C)N1 (configuration not stated)	none
COc1ccc(-c2sc(Nc3ccccc3)n[n+]2-c2ccc(F)cc2)c(C)c1C	CHT block -5.4 (no result: EP2 antag, EP2 mod)
O=C(NCCN1CCc2ccccc21)c1cc(-c2ccccn2)n[nH]1	none (no result: CHT block, CHT allo act)
Nc1nc(Nc2ccc(Cl)cc2)nc2ccccc12	CHT block -8.3
COc1ccc(NC(=S)NCCc2c[nH]c3ccccc23)c(OC)c1	EP2 antag 55
Cc1c(Cl)sn(-c2ccc(Cl)cc2)c1=O	EP2 antag 117 (no result: CHT block, CHT allo act)
CCc1ccc(S(=O)(=O)/N=C2\C=C(Nc3ccc(C(=O)O)cc3)C(=O)c3ccccc32)cc1	CHT block -7.2 (no result: EP2 antag, EP2 mod)
CCN(CC)c1c(-c2ccccc2)c2cc(C)ccc2[nH]c1=O	EP2 mod 61
CCSc1nc2ccccc2c(=O)n1C1CCOC(C)(C)C1 (configuration not stated)	EP2 mod 61
CN1CCN(C2=C(Cl)C(=O)C(c3cnc(N4CCCCC4)s3)=C(Cl)C2=O)CC1	EP2 antag 104
C=CCn1c(-c2cccs2)nc2ccccc21	none
CCC(c1nnnn1C1CCCCC1)N(Cc1cc2cc(C)ccc2[nH]c1=O)C1CCCCC1 (configuration not stated)	none (no result: CHT block, CHT allo act)
O=C(Nc1ccc(OCC(F)(F)C(F)F)c(C(F)(F)F)c1)c1ccccc1	EP2 antag 44.7 (no result: EP2 mod)
Brc1ccc(-c2nc3ccccc3s2)s1	EP2 antag 123.7
C=CCn1c(=O)c(C#N)cc2c(=O)n3ccccc3nc21	CHT allo act 7.2 (no result: EP2 mod)
COc1ccc(NC(=S)NCCc2ccc(Cl)cc2)c(OC)c1	EP2 antag 58
CCOC(=O)c1c(NC(=O)CN2CCOCC2)sc2c1CCCC2	EP2 mod 62.2
CC(C)(C)c1cc(NCc2ccccn2)n2ncc(-c3ccccc3)c2n1	EP2 mod 62
CC(=O)N(C1=C(Cl)C(=O)c2ccccc2C1=O)C1CCCCC1	EP2 antag 124
CC(C)Cn1c(=O)c(C(=O)NCc2ccccn2)c(O)c2ccccc21	EP2 mod 62
CC1CCc2c(sc3nc(C4CC4)nc(SCC(=O)NCc4cccs4)c23)C1 (configuration not stated)	none (no result: CHT block, CHT allo act)
COc1ccc([N+](=O)[O-])cc1N(CC(O)CN(C)C)S(=O)(=O)c1ccc(C)cc1 (configuration not stated)	none
CCOC(=O)N1CCN(C(=S)Nc2ccc3nc(N4CCN(CC)CC4)cc(C)c3c2)CC1	CHT block -8.34
Nc1cc(-c2ccco2)nn(CC(=O)NCc2ccccc2Cl)c1=O	none (no result: CHT block, CHT allo act)
CCCSc1nc2c(c(=O)[nH]c(=O)n2C)n1Cc1cccc(C)c1	EP2 mod 70 (no result: CHT block, CHT allo act)
Nc1nc(SCC(=O)C2CCC(Br)CC2)c2[nH]cnc2n1 (configuration not stated)	EP2 antag 49 (no result: CHT block, CHT allo act)
CCN(CC)CC(O)COc1ccccc1C(=O)CCc1ccccc1 (configuration not stated)	none (no result: EP2 mod)
O=c1c2oc3ccccc3c2[nH]c(=S)n1-c1ccc(F)cc1	EP2 mod 65
CC(NC(=O)CCCSc1nc(-c2ccco2)cc(C(F)(F)F)n1)c1ccccc1 (configuration not stated)	EP2 antag 42 (no result: CHT block, CHT allo act)
Cc1cccc(Nc2c([N+](=O)[O-])cc(C(=O)N3CC(=O)Nc4ccccc43)cc2[N+](=O)[O-])c1	none
CNC(=O)CSc1nnc2c(C)cc3ccccc3n12	none (no result: CHT block, CHT allo act)
COc1ccc(NC(=O)CN2CCC(n3nnc4cc(C)ccc43)CC2)cc1	none (no result: CHT block, CHT allo act)
CC(=O)Cn1c(CN2CCN(C)CC2)nc2c1c(=O)n(C)c(=O)n2C	none (no result: CHT block, CHT allo act)
CCC(c1nnnn1Cc1ccccc1)N(Cc1cc2cc(C)cc(C)c2[nH]c1=O)C1CCCCC1 (configuration not stated)	none (no result: CHT block, CHT allo act)
O=C(Nc1nn[nH]n1)c1nc(-c2ccccc2)cc(=O)[nH]1	EP2 antag 55 (no result: CHT block, CHT allo act)
CS(=O)(=O)C1=NSC2=NC(=O)/C(=C\c3cccn3-c3ccccc3Cl)C(=N)N21	none

Compound activity: PubChem BioAssay, several laboratories
